In paper PMC7819943, “Rice protein-binding microarrays: a tool to detect cis-acting elements near promoter regions in rice” one finds binding signal data, which are given here for 42 sequences.

Over roughly 68,000 sequences, “fluorescence intensity (a.u.)” has its median near 9,100; the highest 2% begin near 16,000. Only a selection was taken, and the highest values are over-represented in it overall.

OsWRKY34, sequence (Q0JBA9 entry or part of it): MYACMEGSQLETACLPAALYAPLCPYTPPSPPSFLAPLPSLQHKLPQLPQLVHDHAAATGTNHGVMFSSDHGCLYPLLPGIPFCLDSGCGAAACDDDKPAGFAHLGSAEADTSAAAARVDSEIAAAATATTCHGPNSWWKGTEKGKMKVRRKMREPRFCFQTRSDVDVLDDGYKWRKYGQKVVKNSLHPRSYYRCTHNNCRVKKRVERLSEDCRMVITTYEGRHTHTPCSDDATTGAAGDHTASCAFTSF

This experiment has as its target OsWRKY34 (Oryza sativa, UniProt Q0JBA9 1-250). Description: protein-binding microarray (RPBM); PBS, 2% BSA, 51.3 ng/ul salmon testes DNA, 50 uM zinc acetate, 200 nM TF, 25 C, 1 h; high values mean tight binding. The note with it: protein: recombinant; tags: N-terminal polyhistidine and DsRed monomer fusion (pET32a); label: CyDye5-dUTP incorporated in the synthesized complementary strand; 3' TTTTT single-stranded linker to array surface; dsDNA, one strand shown. The method in brief:
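A custom Agilent array was converted to double-stranded form by primer extension with Cy5-dUTP and blocked with 2% BSA. Protein at 200 nM in PBS with 2% BSA, salmon testes DNA and 50 µM zinc acetate was applied for 1 h at 25 °C, followed by washing. The proteins were polyhistidine–DsRed N-terminal fusions of transcription factors, expressed in E. coli BL21-CodonPlus and Ni–NTA-purified. The binding signal is per-feature fluorescence intensity (arbitrary units) from an Axon 4000B scanner.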
Regarding “TAGCTCACATCGTTTTACGTATCTTCCCAATCTCCTGATCCGGAGTCACCTAGTGCAG”, the binding signal was 8950 fluorescence intensity (a.u.).

Take “TGACGACGCCATTGACTTTTGAACACATGTTTGACCATTCCGGAGTCACCTAGTGCAG”: the binding signal is 15900 fluorescence intensity (a.u.).

For “TTCAAAATGTTTGACACCATTGACTTTTTAGCATATGTTTCGGAGTCACCTAGTGCAG”, the binding signal was 10000 fluorescence intensity (a.u.).

With “GTGGCTTGAAAGGTCTGTGTGTTCTTGTTTGGGATTGAGGCGGAGTCACCTAGTGCAG”, the binding signal was 8440 fluorescence intensity (a.u.).

“TTCTCTTTTATCTGTTTGCTTCCTATAAATTCTACGCGATCGGAGTCACCTAGTGCAG”: the binding signal is 8480 fluorescence intensity (a.u.).

As for “GGAGGGTGCGACAGCCCAATGTATCACTTGCGTTTGTATCCGGAGTCACCTAGTGCAG”, the binding signal was 8230 fluorescence intensity (a.u.).

Regarding “TTTGCTGCTGCTGCTTCTAGGGTTAGGGTTTGGGGTGGGGCGGAGTCACCTAGTGCAG”, the binding signal was 22100 fluorescence intensity (a.u.).

As to “TTGTTGTAAAGCTTATGGGTCTACTTTCATATGGTTTTGGCGGAGTCACCTAGTGCAG”, the binding signal is 64100 fluorescence intensity (a.u.).

In the case of “TGCCAATGCCAGGGTTTTCGTCGGTTTTACATAAATTAACCGGAGTCACCTAGTGCAG”, the binding signal is 8500 fluorescence intensity (a.u.).

With “ACATACACTACACACCCTGTTCTTGCAGTACGCCAATTAACGGAGTCACCTAGTGCAG”, the binding signal is 9780 fluorescence intensity (a.u.).

For “CAATTCACGCCACCCGCTCCGCCTCTCGCCGCCTCGACCGCGGAGTCACCTAGTGCAG”, the binding signal was 11000 fluorescence intensity (a.u.).

In the case of “AACAGTGGTATCGTTGTGTAGGGGTGGGCTGGCAAAAAGACGGAGTCACCTAGTGCAG”, the binding signal was 20000 fluorescence intensity (a.u.).

Take “GGTTTGTTTGGAGGCGCAATGTTTCTCACCCTGTCGTTCCCGGAGTCACCTAGTGCAG”: the binding signal is 12700 fluorescence intensity (a.u.).

“TGTGTTTGAGGGGTGTGTATGTGTTGTGTTGTAGGTCAACCGGAGTCACCTAGTGCAG”: the binding signal is 9510 fluorescence intensity (a.u.).

As for “GTCATTTATTTTTACCAACGTTTGACTATTCGTCTTATTTCGGAGTCACCTAGTGCAG”, the binding signal is 9430 fluorescence intensity (a.u.).

With “ATGATGCCGTTGACTTTTTGAACAACGTTTGACTATTCGTCGGAGTCACCTAGTGCAG”, the binding signal is 32600 fluorescence intensity (a.u.).

Consider “CGTCCGTCTCCATCTGACACCTCCCAGTGCTTGCGCCCATCGGAGTCACCTAGTGCAG”, for which the binding signal was 8030 fluorescence intensity (a.u.).

With “TCGCGCGTGTCACTGGGTTTGGGTTGGGTCTCTCTCTCTCCGGAGTCACCTAGTGCAG”, the binding signal is 18400 fluorescence intensity (a.u.).

Consider “CCACGTAGGCGCCACGTCAGCCAAAACCGCTCTTAAAACCCGGAGTCACCTAGTGCAG”, for which the binding signal is 8110 fluorescence intensity (a.u.).

With “CGCGCTCTGCATGTCGGTCCGTCAACTTGATCGCGATTCTCGGAGTCACCTAGTGCAG”, the binding signal is 8590 fluorescence intensity (a.u.).

In the case of “GTGCATGTGTAGGGAGGGCACAATGGAGGGGTGTTTTTTTCGGAGTCACCTAGTGCAG”, the binding signal was 15000 fluorescence intensity (a.u.).

Consider “CGCCACCGTCCTGCTCACCGGCGTTCCGCCGGAACGACTTCGGAGTCACCTAGTGCAG”, for which the binding signal was 9640 fluorescence intensity (a.u.).

As to “CGTCCGGCCGCGAAACCGAGCCTTCTGACCACCGCCGAAACGGAGTCACCTAGTGCAG”, the binding signal was 8050 fluorescence intensity (a.u.).

Take “TTCTTCACCGTTTTGTTTTCTCTGCGCCTCAAATTTCCTTCGGAGTCACCTAGTGCAG”: the binding signal is 12000 fluorescence intensity (a.u.).

As to “CGTGTCTTGTGTGTTTCCTGTCTCGCGAGCCTTCCACATACGGAGTCACCTAGTGCAG”, the binding signal was 15000 fluorescence intensity (a.u.).

For the sequence “ATTCTGTAACCCGCTGCGGGCAACGGCCGGACGTGCAATCCGGAGTCACCTAGTGCAG”, the binding signal was 9630 fluorescence intensity (a.u.).

As for “CCTCGTACGTGTTGGTGTTGCCAAGCCCAAGCCAGTAGTACGGAGTCACCTAGTGCAG”, the binding signal is 8990 fluorescence intensity (a.u.).

In the case of “TTTGTGTGTCTTGTTTATATGTGCACATATCTTGTCTTGTCGGAGTCACCTAGTGCAG”, the binding signal is 8370 fluorescence intensity (a.u.).

In the case of “GAGGTGGCTTTGGCGGCGGAGTGGGAGGCGGTGGTGGTGGCGGAGTCACCTAGTGCAG”, the binding signal is 10000 fluorescence intensity (a.u.).

In the case of “ACTTAGGAGAGATTGCCTGAGTGCCATCTTTTTTGTATCTCGGAGTCACCTAGTGCAG”, the binding signal was 8960 fluorescence intensity (a.u.).

As to “ATGATTTTTGGGTCATTTGGTTTGTTTTTGACTTTTGCAACGGAGTCACCTAGTGCAG”, the binding signal is 12100 fluorescence intensity (a.u.).

For “GAGTGCCATTGAATCCTTCTGTTGCGTTGACCACCAAATGCGGAGTCACCTAGTGCAG”, the binding signal was 16500 fluorescence intensity (a.u.).

Take “TTGACCTTTTCTCACATGTTTAACCATTCGTCTTATTTAACGGAGTCACCTAGTGCAG”: the binding signal is 13500 fluorescence intensity (a.u.).

On to “TTAATTACTTCCTTTTCTTTTCTTTTCTTTTCCTTTTTTTCGGAGTCACCTAGTGCAG”, for which the binding signal was 8110 fluorescence intensity (a.u.).

As to “TCTCCTCTCTCTCTCTTCTTCCCGGGGAGGCGGGGAGCGGCGGAGTCACCTAGTGCAG”, the binding signal was 11700 fluorescence intensity (a.u.).

In the case of “TATACTCCTTATCTTGGATTGGTAGTCTTTAGTTTGCTTTCGGAGTCACCTAGTGCAG”, the binding signal was 9320 fluorescence intensity (a.u.).

In the case of “AGCTGGATTACCCTTTATACATTTTACTTTAATCTCTTTGCGGAGTCACCTAGTGCAG”, the binding signal was 10900 fluorescence intensity (a.u.).

For the sequence “TCGCCGCTTTCCCTTTCTCCCCTGCGCTCTCACGTCAAACCGGAGTCACCTAGTGCAG”, the binding signal was 8970 fluorescence intensity (a.u.).

“ATACAACTTCGTCTGGCGCCCTCAATCGATCTCGCTCTATCGGAGTCACCTAGTGCAG”: the binding signal is 9870 fluorescence intensity (a.u.).

Regarding “GCTGTACCAGTACTGACCGGGGTGGGGTGGCGGGAGCGGACGGAGTCACCTAGTGCAG”, the binding signal is 14600 fluorescence intensity (a.u.).

As for “TTCTTGGGGCTGGAGAGGGTGGGGATGGTGGTGCGGATGCCGGAGTCACCTAGTGCAG”, the binding signal is 15000 fluorescence intensity (a.u.).

“GGATTTTTGACGGGGTTTTGCAACGGACTTGACTTGTTTACGGAGTCACCTAGTGCAG”: the binding signal is 8320 fluorescence intensity (a.u.).
